# Reference: the OligoGym collection
# Molecular target: SPOCK1
# Assay: pooled miR-30 sensor sort-seq; sequence = guide strand
# Conditions: shRNA
row,Sequence,sensor-assay potency score (higher = more potent)
1,TTGTCTAGGAAATTGCCGTGGT,0.282
2,TTCCGCAACTCCTTGTCTGTGC,0.679
3,TATTTGTCCACACACCAGCACT,-1.26

# Molecular target: SPOPL
# Assay: as above
# Conditions: shRNA
row,Sequence,sensor-assay potency score (higher = more potent)
1,AAATTTTACTACTTTAACCTGT,0.191
2,TAAAAACTGGAGATCGAGCTGC,0.265
3,TTTACTACTTTAACCTGTGTGT,-0.00218
4,TTGAACTTTTTAACACTTCACC,-1.27
5,TTAACCTGTGTGTAACACCAGC,-0.559
6,TGTCGAAGTACACTGCACCTAT,-0.0442
7,TTTTGCTCGAACTTCACTTTTG,-1.29
8,TATTTGTATTAGTATGTCCTGA,-0.376
9,TGTAACACCAGCTTTCTGCTAT,0.257
10,TACTACTTTAACCTGTGTGTAA,-0.323
11,TTCTTCGCACATGACCTTCAGC,-0.607
12,TCGCACATGACCTTCAGCCGTT,-0.42

# Molecular target: SPRR2B
# Assay: as above
# Conditions: shRNA
row,Sequence,sensor-assay potency score (higher = more potent)
1,TATGAATCCATGATAAGCTTTG,-0.839
2,TTTGCTATCAGGGAACATCATG,-1.04
3,TTGCTATCAGGGAACATCATGG,-0.524
4,TGAAGCTCTGGGAACTGACAAA,-1.43
5,TCTTTCTGCTGAAGCTCTGGGA,-0.772
6,ATACTTTGGCTGGCAGGGTGGG,-1.37
7,TAAGGGGAAAGAAGCTCCCTAT,-0.405
8,TTCCCAGGCACACAGCTGCAGC,-1.61
9,TTAGAAAGGAAACCTTTTGCTA,-0.743
10,TTGCACAGGTGGTAGAAGCTCA,-0.478
11,TCTGGGAACTGACAAAGCCAAG,-1.68
12,TCCATGATAAGCTTTGATGAGA,-1.51

# Molecular target: SPSB2
# Assay: as above
# Conditions: shRNA
row,Sequence,sensor-assay potency score (higher = more potent)
1,TAGCGTAGCCCAGAGTTCCCTC,-0.633
2,TCTCTCTGGCACCTCCAGCTGC,-1.35
3,TTGATTTCCGCAGAGCTTGGGT,-0.0773
4,TTCTCTGAACAGTCTTTGGGGT,-0.466
5,TTGAATAGCCCCTCTTACCCCG,-0.468
6,TTGCTCTGATGGTACAGCTTCC,-0.719
7,TTGACCTCGATGTTCTCTGAAC,-1.03
8,TAGCAGACTGTCATAGCCTTGA,-0.29
9,TTTGGGGTTCCAACCGTGGCGC,-1.17
10,ATGTTCTCTGAACAGTCTTTGG,-1.78
11,TAGTGGTCAGTCTGCAGCGGGG,-1.67
12,TTGTGGCGCACACACAGGCGGC,-1.68
